Measured values reported in PubChem BioAssay (NCI).
About 83,000 compounds went through this panel and 20% of them were active in at least one assay; those are over-represented in the sample as a whole.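 Single-concentration screen, 48 h exposure, 96-well plates. Endpoint: percent growth. Below 10 = active.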 Unmarked numbers belong to inactive results. Activity calls are given as the source filed them.

System: HL-60(TB) leukemia
Assay: NCI-60 one-dose screen, 48 h (100 = growth as untreated, 0 = no growth, -100 = all killed)
Details: 10 µM unless noted

SMILES | growth
COc1cc(/C=C/C(=O)c2ccc(Cl)cc2)ccc1OS(=O)(=O)c1ccc(C)cc1 | 75.2%
COc1cc(Cl)cc(-c2nn(-c3cccc(NC(=O)Nc4ccc(Cl)c(C(F)(F)F)c4)c3)cc2-c2ccncc2)c1 | -9.59% (active)
CCCC/C=N/NC(=S)NCc1ccccc1 | 105%
CCOC(=O)c1c(C(F)(F)F)n([O-])c2ccc(Cl)cc2[n+]1=O | -65.2% (active)
CN(CCOc1ccc(C#N)cc1)CCOc1ccc(C#N)cc1 | 42.4%
COc1cc(C2CC(=O)Nc3c2c(C)nn3-c2nc3ccccc3[nH]2)cc2c1OCC(=O)N2 (stereo not given) | 77.4%
CCOC(CN=Cc1cc(C)c2[nH]c3ccccc3c2c1C)OCC | 76.6%
COc1cc(/C=C/c2cc(/C=C/c3ccc(O)c(OC)c3)n(C(=O)Nc3ccc(F)cc3)n2)ccc1O | -21.4% (active)
S=c1[nH]nc(CSc2ncnc3c2c(-c2ccccc2)cn3-c2ccc(Cl)cc2)o1 | 101%
COc1ccc(-c2c3c(N)c4c(nc3nc3c2c(C)nn3-c2ccccc2)CCCC4)cc1 | 87.2%
O=C1NC(=O)C(c2coc3cc(Br)ccc23)=C1c1c[nH]c2ccccc12 | 13.1%
Cc1cc(-c2ccccc2)on1 | 89.2%
O=C(Nc1ccc(CN2CCOCC2)cc1)c1[nH]ncc1Nc1ncnc2sccc12 | -22% (active)
COc1ccc2c(c1)cn1c3ccc(OC)cc3[nH]c(=O)c21 | -53.8% (active)
C=CCOC(=O)C1=C(C)NC2=C(C(=O)CCC2)C1c1ccc(F)cc1 (stereo not given) | 87.8%
CCOC(=O)c1sc(Nc2ncccn2)nc1-c1ccccn1 | 109%
COC1OC(COS(=O)OC)C(O)C(O)C1OS(=O)OC (stereo not given) | 82.6%
O=C(Nc1c2ccccc2nc2ccccc12)c1ccccc1CN1C(=O)c2ccccc2C1=O | 38.9%

SMILES | growth
COc1ccccc1N1CCN(CCCOc2ccc(C(=O)/C=C3/C(=O)Nc4ccccc43)cc2)CC1 | 52.8%
Clc1ccc([C@@H]2C[C@@H]3Cc4cc(Br)c5ccccc5c4N2O3)c(Cl)c1 | 54.3%
CCCn1nc(C(=O)N2CCCCC2)c2c1CCC(N1CCC(c3ccncc3)CC1)C2 (stereo not given) | 96.6%
O=C(O)c1cc([N+](=O)[O-])ccc1Oc1ccccc1 | 88.6%
CC(C)(C)n1cc(-c2ccnc(NCCCNS(=O)(=O)c3ccc(F)cc3)c2)c(-c2cccc(O)c2)n1 | 39.9%
C(=N\Nc1ncc(-c2cc3cc4c(cc3o2)OCO4)s1)/c1c[nH]c2ccccc12 | 2.27% (active)
NS(=O)(=O)c1ccc(NC2=C(Cl)C(=O)c3ccccc3C2=O)cc1 | 87.6%
COc1cc(-c2nn(-c3cccc(NC(=O)NCCNC(=O)c4cccc(C(F)(F)F)c4)c3)cc2-c2ccncc2)ccc1Cl | 16.8%
CCC(=O)OC1=CN2C(=NC(c3ccc(N)cc3)=CC2c2cc(OC)c(OC)c(OC)c2)S1 (stereo not given) | 36.5%
CC(C)(C)CC(C)(C)Nc1c(-c2c(O)c3ccccc3oc2=O)nc2sc3ccccc3n12 | 21.6%
C1CNC(C2=NCCN2)=N1 | 109%
Nc1ccccc1NC(=O)c1ccc(CSc2nc(N3CCOCC3)c3cccn3n2)cc1 | -19.4% (active)
CCOC(=O)c1c(C)nc2c(c1N)C(=O)C(=O)N2Cc1ccc(C(F)(F)F)cc1 | 43.5%
CC1=C(NCCN2CCCC2)C(=O)c2c(OCc3ccc(F)c(Cl)c3)cccc2C1=O | 98.1%
C[C@@H]1O[C@@H](O[C@@H]2C[C@H](c3ccc4c(c3O)C(=O)C3=C(C4=O)[C@@]4(O)C(=O)C[C@](C)(O)C[C@@]4(O)C=C3)O[C@H](C)[C@H]2O)C[C@H](O)[C@@H]1O | 99.5%
CCCCC/C=N/Nc1nc(C)cc(=O)[nH]1 | 108%
Nc1cc(C(=O)O)cc(-n2c(O)c(C=C3N=c4ccccc4=N3)sc2=S)c1 | 101%
